Sampled rows, rich in hits. Any-hit rate of the full collection: about 3.8%.
MBNL1 CUG block: qHTS Assay for Inhibitors of MBNL1-poly(CUG) RNA binding; Muscleblind-like protein 1 (Homo sapiens), Q9NR56; TR-FRET MBNL1-His/biotin-(CUG)12 binding, 665/545 ratio; Potency, µM (series often up to 57.5 µM), inactives show top-dose activity change, negative = inhibition, usual class: inhibitors; 0.036% of 280,000 active; AID 2675, 2010; active = well fitted inhibition curve with a large enough effect in the signal ratio, with a control signal flat, not every such curve was filed as active; inconclusive = small, poorly fitted or top-dose-only effect, or effect the other way, or a change in a side signal; inactive = no such curve, though single readings can be large or run the other way; the % refers to the signal ratio; also: potency is read from the fitted curve at half-maximal effect; % is scaled to controls: 0 for no effect and ±100 for the full control effect
Target sequence (Q9NR56 whole entry, looked up): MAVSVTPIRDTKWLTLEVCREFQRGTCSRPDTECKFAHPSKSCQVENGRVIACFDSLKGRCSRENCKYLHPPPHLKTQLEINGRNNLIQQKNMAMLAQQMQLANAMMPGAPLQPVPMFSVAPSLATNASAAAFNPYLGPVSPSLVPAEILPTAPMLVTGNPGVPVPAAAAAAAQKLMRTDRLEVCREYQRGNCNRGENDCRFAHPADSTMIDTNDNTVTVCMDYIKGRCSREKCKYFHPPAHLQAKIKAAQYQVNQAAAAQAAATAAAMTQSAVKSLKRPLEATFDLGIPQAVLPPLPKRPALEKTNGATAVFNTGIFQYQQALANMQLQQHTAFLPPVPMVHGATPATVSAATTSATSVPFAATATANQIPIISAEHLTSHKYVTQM
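His-tagged MBNL1 binding to biotinylated (CUG)12 RNA was measured by TR-FRET using terbium anti-His antibody (0.055 ng/ul final) and streptavidin-XL665 (5 nM final). Compounds were titrated 92 nM to 58 uM; 60 min at room temperature.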
VDR inh: Inhibitors of the vitamin D receptor (VDR): qHTS. Vitamin D3 receptor (Homo sapiens), P11473. VDR-SRC2-3 peptide fluorescence polarization, 2 h. Potency, µM, inactives show max response, negative = inhibition, most hits filed as inhibitors. 0.93% of 400,000 active; also: potency is read from the fitted curve at half-maximal effect; % is scaled to controls: 0 for no effect and ±100 for the full control effect
Target sequence (P11473 whole entry, looked up): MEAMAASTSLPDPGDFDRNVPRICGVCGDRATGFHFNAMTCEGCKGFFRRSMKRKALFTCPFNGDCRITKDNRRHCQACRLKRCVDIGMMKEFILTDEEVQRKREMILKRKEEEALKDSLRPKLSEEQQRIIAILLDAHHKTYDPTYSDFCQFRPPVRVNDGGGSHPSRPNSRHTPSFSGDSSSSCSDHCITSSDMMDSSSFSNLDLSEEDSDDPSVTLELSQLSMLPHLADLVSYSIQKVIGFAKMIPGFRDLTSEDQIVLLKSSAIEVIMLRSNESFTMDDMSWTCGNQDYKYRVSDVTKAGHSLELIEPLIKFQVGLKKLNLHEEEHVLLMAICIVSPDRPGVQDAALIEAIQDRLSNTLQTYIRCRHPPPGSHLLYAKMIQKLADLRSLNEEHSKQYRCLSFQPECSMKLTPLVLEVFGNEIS
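The screen uses fluorescence polarization to detect compounds that interfere with recruitment of the SRC2-3 coactivator peptide to VDR; plates are read after 2 h at room temperature.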
KCNH2 3.1 block: qHTS for Inhibitors of KCHN2 3.1: Mutant qHTS | 0.95% of 340,000 active | Potassium voltage-gated channel subfamily H member 2, brain isoform KCNH2 3.1 (human) | U2OS KCNH2 3.1, thallium flux FluxOr; hits give low values | activity change, % (tested at about 1.8 µM) | AID 720553, 2013;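 active = maximum activity change below -70%; inconclusive = maximum activity change from -70% to -50%; inactive = maximum activity change above -50%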;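 also: thallium influx rate constant from kinetic fluorescence after stimulation buffer; % is scaled to controls: 0 for no effect and ±100 for the full control effect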
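Steps: virus added to U2OS suspension (4 h, RT, dark); medium with 10% FBS added, cells plated, 37 C overnight; FluxOr/Red40 loading buffer 45 min RT; stimulation buffer, 2 min kinetic read; rate constant normalized.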
PLK1 PBD block: qHTS for Inhibitors of PLK1-PDB (polo-like kinase 1 - polo-box domain): Primary Screen | Serine/threonine-protein kinase PLK1 (Homo sapiens), P53350 | Plk1 PBD binding of FITC phosphopeptide, fluorescence polarization | Potency, µM, without a hit: max response, negative = inhibition, actives largely listed as inhibitors | 2.8% of 360,000 active; also: potency is read from the fitted curve at half-maximal effect; series mostly up to about 57 µM; % is scaled to controls: 0 for no effect and ±100 for the full control effect; nearly all actives have a fitted effect of over 65% in size
KCNH2 WT inh: qHTS for Inhibitors of KCHN2 3.1: Wildtype qHTS. U2OS, BacMam KCNH2, thallium flux FluxOr; hits give low values. activity change, % at 1.84 µM. 0.37% of 340,000 active;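 active = maximum activity change below -70%; inconclusive = maximum activity change between -70% and -50%; inactive = maximum activity change above -50%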; also: % is scaled to controls: 0 for no effect and ±100 for the full control effect
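U2OS cells were transduced with wild-type KCNH2 virus (2.03 x 10^8 / mL) for 4 h at room temperature, then cultured overnight at 37 C. Thallium flux was read with FluxOr dye. Rate constants were normalized to DMSO controls.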
CBFb-RUNX1 inh: qHTS Assay for Compounds Blocking the Interaction Between CBF-beta and RUNX1 for the Treatment of Acute Myeloid Leukemia | Runt-related transcription factor 1 (Homo sapiens) + Core-binding factor subunit beta … | AlphaScreen CBFb-His/RUNX1-biotin binding, biochemical | Potency, µM (highest dose often 59.8 µM), inactives show at the highest dose activity, negative = inhibition, actives largely listed as inhibitors | 230,000 tested, under 10 active | AID 1477, 2009; also: % of control where 0% means no effect
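His-tagged CBF-beta and biotinylated RUNX1 (30 nM each) were premixed 20 min at room temperature, exposed to compound for 15 min, then given nickel-chelate and streptavidin AlphaScreen beads (50 ng each). After 90 min, AlphaScreen signal was read.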
Numbers without * were called inactive; ? = inconclusive; nt = no result shown; ! = not active in a repeat; [ ] = remark or other dose. Unless noted, calls follow the shape of the dose curve; as a rule, active = well fitted curve in the direction sought with a large enough effect; inconclusive = small, poorly fitted or top-dose-only effect, or another doubt; inactive = no such curve, though single readings can be large; an effect the other way counts as inactive or inconclusive.

SMILES	MBNL1 CUG block	VDR inh	KCNH2 3.1 block	PLK1 PBD block	KCNH2 WT inh	CBFb-RUNX1 inh
O=C(/C=C/c1ccccc1)/C=C/c1ccccc1	4.4%	12.6µM*	-0.1	-26.0%	13.6	-1.4%
Cc1ccccc1NC(=O)CSc1ccc(-c2cccs2)nn1	nt	16.7%	nt	nt	nt	nt
CCN(CC)S(=O)(=O)c1ccc2nc(NC(=O)c3ccc(Br)o3)sc2c1	nt	9.1%	nt	nt	nt	nt
COc1ccc(-c2nc3ccc(NS(=O)(=O)c4ccc(Cl)cc4)cc3o2)cc1	nt	10.9%	nt	nt	nt	nt
CC1=C(c2ccc(C)cc2)S(=O)(=O)NC1=NCc1cccc(F)c1	nt	8.1%	nt	nt	nt	nt
Fc1ccccc1N1CCN(c2nnnn2-c2ccccc2)CC1	-4.7%	13.6%	-1.4	-4.2%	nt	0.9%
COCCn1c(-c2ccc(Br)cc2)csc1=Nc1cccnc1	-5.5%	2.5%	-79.5*	-25.5%	-8.1	-22.4%
O=C1N(O)C2(C=CCCC2)/C(=N\O)C12CCCCC2 (centres undefined)	-8.0%	-13.1%	-3.7	29.9µM*	21.3	7.6%
CCc1c(C(C)S(=O)(=O)c2ccc(C)cc2)[nH]c(=O)n1-c1ccc(OC(F)(F)F)cc1 (centres undefined)	0.5%	-16.7%	1.7	26.7µM*	-1.1	0.4%
Cc1ccc(Cl)cc1N1CCN(CCCNC(=O)c2nnc(Cc3cccc(Cl)c3)o2)CC1	nt	-19.3%	nt	nt	nt	nt
COc1cc(C)c(S(=O)(=O)Nc2cccc(-c3ccc(N4CCCC4)nn3)c2)cc1C	nt	16.1%	nt	nt	nt	nt
Cc1ccc2c(=O)cc(C(=O)Nc3ccc(S(=O)(=O)N(C)Cc4ccccc4)cc3)oc2c1C	nt	7.7%	nt	nt	nt	nt
N#Cc1c(NC(=O)c2ccco2)sc2c1CCC2	?	-10.1%	29.9	29.9µM*	-1.1	nt
CCOC(=O)c1cc(-c2ccccc2)sc1NC(=O)C(C)C	-20.4%	?	-6.5	29.9µM*	1.9	5.2%
CC1(C)[C@@H]2CC[C@]1(C)[C@@H](OC(=O)CSC#N)C2	nt	50.1µM*	nt	nt	nt	nt
CCOC(=O)c1c[nH]c2c(C)ccc(Cl)c2c1=O	-1.8%	79.4µM*	18.0	18.9µM*	1.4	5.2%
CC1(C)CC(=O)C(CC2C(=O)CC(C)(C)CC2=O)C(=O)C1	-2.0%	-1.8%	1.1	-21.1%	4.4	7.9%
COc1ccccc1C(=O)Nc1ccnn1C1CCN(Cc2ccccc2OCCO)CC1	-2.5%	-5.3%	-81.6*	-1.6%	-39.3	nt
O=S(=O)(NCCc1csc2nc(-c3ccc(Cl)cc3)nn12)c1cccs1	nt	9.8%	nt	nt	nt	nt
Cc1ccc(CCNC(=O)c2c[nH]c3ccc(S(=O)(=O)Nc4ccc(C)cc4C)cc3c2=O)cc1	nt	16.1%	nt	nt	nt	nt
COc1ccc(-n2nc3c(c2NC(=O)c2c(F)cccc2Cl)CS(=O)C3)cc1 (centres undefined)	-1.3%	8.2%	-78.0*	4.4%	-4.1	-6.3%
COc1ccc(N2C(S)=C(C#N)C(=O)NC23CCCCC3)cc1	-9.1%	50.1µM*	-10.7	-22.1%	5.4	-0.3%
CC(Nc1nc(=S)nc(Nc2ccc(F)cc2)[nH]1)c1ccccc1 (centres undefined)	1.7%	?	-2.2	13.4µM*	1.3	nt
CCc1ccc(S(=O)(=O)c2nnn3c2nc(Nc2cc(OC)cc(OC)c2)c2cc(Cl)ccc23)cc1	nt	4.8%	nt	nt	nt	nt
Cc1ccc(C(=O)OCC(=O)Nc2ccccc2Cl)c(O)c1	-3.7%	?	-16.6	9.47µM*	9.9	14.5%
SMILES	MBNL1 CUG block	VDR inh	KCNH2 3.1 block	PLK1 PBD block	KCNH2 WT inh	CBFb-RUNX1 inh
CC(=O)c1ccc(-c2ccc(C(=O)Nc3nc(-c4ccccn4)cs3)o2)cc1	nt	-17.8%	-6.4	26.7µM*	-0.9	nt
Cc1ccc([N+](=O)[O-])c(OCCN2CCC(Cc3ccccc3)CC2)c1	9.2%	-13.9%	-93.3*	-9.1%	-4.2	2.5%
Cc1ccccc1S(=O)(=O)Cc1ccc(C(=O)NC2CCCCC2)o1	-3.3%	-24.1%	5.2	21.2µM*	2.9	nt
Cc1ccc2[nH]c(=O)c(CN(Cc3ccccc3)Cc3nnnn3Cc3ccco3)cc2c1	nt	-16.8%	nt	nt	nt	nt
Cc1ccc2nc(N/N=C\c3ccc([N+](=O)[O-])o3)nc(-c3ccccc3)c2c1	27.8%	6.7%	-97.3*	3.2%	-44.3	-13.6%
CCOC(=O)c1nn(-c2ccccc2)c(=O)cc1SC(C)C	?	-11.4%	-72.0*	1.0%	-35.3	1.8%
Cc1noc(NS(=O)(=O)c2ccc(NC(=O)CSc3nc4ccccc4s3)cc2)c1C	-2.5%	?	16.4	16.8µM*	-6.8	-5.0%
C=CCOc1c(Cl)cc(CNc2ccc(N(C)C)cc2)cc1OC	?	2.24µM*	15.0	-9.5%	19.4	-0.7%
Cc1ccc(C(=O)N2CCN(c3ccccc3)CC2)cc1NC(=O)c1nsc2ccccc12	nt	18.6%	nt	nt	nt	nt
CCOC(=O)CSc1nc2ccc(NC(=O)c3ccccc3)cc2s1	nt	9.6%	nt	nt	nt	nt
CCN(CC)S(=O)(=O)c1cccc(C(=O)N2CC(O)CC2C(=O)O)c1 (centres undefined)	0.2%	-1.9%	-20.7	-0.4%	10.4	8.6%
O=C(NC(CC(=O)N1CCN(c2ccccc2O)CC1)c1ccccc1)c1ccccc1Cl (centres undefined)	nt	-19.3%	-8.0	-15.4%	-4.4	nt
COc1ccccc1C(=O)NC1(C(F)(F)F)C(=O)Nc2c1c(=O)[nH]c(=O)n2CCc1ccccc1 (centres undefined)	nt	9.6%	nt	nt	nt	nt
Cc1cc(NC(=O)CCCC(=O)NCc2ccccc2)no1	-6.4%	24.5%	-24.5	-8.7%	-1.6	3.6%
COc1ccc(-n2cc(-c3ccc(Br)cc3)[nH]c2=S)cc1	2.7%	-8.6%	6.4	-4.8%	-11.6	-4.0%
O=C(Nc1cccc(Cl)c1)OCC#CCCl	nt	3.55µM*	nt	nt	nt	nt

Bioassay records deposited in PubChem BioAssay by National Center for Advancing Translational Sciences (NCATS).
